This is a sample that favours compounds with a hit; in the whole collection about 3.2% have one here.
Vaccinia mCherry: qHTS for Stage-Specific Inhibitors of Vaccinia Orthopoxvirus: mCherry Reporter Primary qHTS; Vaccinia virus mCherry reporter infection, fluorescence; Potency, µM (titrated, usually from 36.5 µM), actives largely listed as inhibitors; 310,000 compounds, 0.63% hits; AID 720579, 2013; calls by dose curve; tested in A549 cells; also: nearly all actives have a fitted effect of over 35% in size
Lassa entry inh: qHTS for Inhibitors of binding or entry into cells for Lassa Virus; 300,000 compounds, 1.2% hits; Potency, µM (highest dose often 37.9 µM), hits mostly inhibitors; AID 540256, 2011; Lassa virus pseudotype entry inhibition, cell reporter; calls by dose curve; tested in HEK293 cells; also: nearly all actives have a fitted effect of over 50% in size
VACV Venus inh: qHTS for Stage-Specific Inhibitors of Vaccinia Orthopoxvirus: Venus Reporter Primary qHTS; Vaccinia virus Venus reporter expression, fluorescence; Potency, µM (highest dose often 36.5 µM), actives largely listed as inhibitors; 330,000 compounds, 0.46% hits; calls by dose curve; tested in A549 cells; also: nearly all actives have a fitted effect of over 30% in size
FMDV antiviral: High Throughput Screening for Foot and Mouth Disease Virus Antivirals. FMDV antiviral cell-based qHTS. Potency, µM (titrated, usually from 57.9 µM), usual class: inhibitors. 410,000 compounds, 1.2% hits. AID 1159524, 2015; calls by dose curve; tested in HEK293T cells; also: read-out not given here; nearly all actives have a fitted effect of over 45% in size
Marburg entry inh: qHTS for inhibitors of binding or entry into cells for Marburg Virus; AID 540276, 2011; Potency, µM (titrated, usually from 37.8 µM), actives largely listed as inhibitors; Marburg virus pseudotyped entry inhibition, cell reporter; 300,000 compounds, 1.8% hits; calls by dose curve; tested in HEK293 cells
Hits are given with their value; – = inactive; ? = inconclusive; · = no result shown; ! = a repeat was not active; [ ] = dose if it differs, or a comment.

SMILES | Vaccinia mCherry | Lassa entry inh | VACV Venus inh | FMDV antiviral | Marburg entry inh
N/C(=N\OC(=O)COc1ccc(Br)cc1Cl)c1ccccn1 | – | 2µM | – | – | ?
COc1ccc(-c2cn3c(C)c(C(=O)N4CCCc5ccccc54)sc3n2)cc1 | 10µM | · | ? | ? | ·
CCOC(=O)C1CCN(C(=O)c2ccccc2)c2scc(-c3ccccc3)c2C1=O (stereo not given) | – | · | – | 31.6µM | ·
Clc1ccc(-c2nc(-c3ccccn3)no2)cc1Cl | – | ? | – | · | 2.9µM
CCc1ccc(Cn2c(CNS(=O)(=O)c3ccc([N+](=O)[O-])cc3)nc3cccnc32)cc1 | – | – | – | – | ·
O=C(CCS(=O)(=O)c1nc(-c2cccs2)cc(C(F)(F)F)n1)Nc1ccc(F)c(Cl)c1 | –[7.34 µM] | ? | –[7.34 µM] | 35.5µM | –
CC(C)(C)c1ccc(C(=O)Nc2sc3c(c2C(=O)O)CCC3)cc1 | – | ? | – | – | 3.2µM
COc1cccc(/C=N/NC(=O)CSCC(=O)Nc2ccccc2)c1O | · | ? | · | – | 21µM
Cc1cc2nc(C3CCCCC3)c(Cc3cccc(F)c3)n2c(C)c1Br | – | · | – | – | ·
S=C(N/N=C/c1ccc2ncccc2c1)Nc1cccnc1 | · | · | · | 14.1µM | ·
CN(C)CCCN(C(=O)c1ccc(Br)s1)c1nc2cc3c(cc2s1)OCO3 | 10µM | · | 13µM | – | ·
COc1ccccc1C(=O)Nc1nc2ccccc2s1 | · | · | · | 1.78µM | ·
N#CCC(=O)N/N=C/c1cc(-c2ccccc2)n(-c2ccc(Cl)cc2)c1-c1ccccc1 | – | ? | – | 25µM | ?
Cc1ccc(CNC(=O)C2CCN(C(=O)c3ccc(-n4ccc5ccccc54)s3)CC2)cc1 | – | – | – | – | ·
CCN1CC2=C(OC(N)=C(C#N)C2c2ccccc2)/C(=C\c2ccccc2)C1 (stereo not given) | · | ? | – | 22.4µM | ?
C#CCN(C[C@H]1[C@H](OC(=O)NCCCCCC)[C@H](OC(=O)NCCCCCC)C[C@@H](C(=O)OC)[C@H]1C(=O)OC)S(=O)(=O)c1ccc(C)cc1 | – | · | ? | – | ·
CCc1cccc2sc(N3CCN(C(=O)c4ccc([N+](=O)[O-])o4)CC3)nc12 | ? | ? | ? | ? | 5.01µM
COc1ccc(/C=c2/sc3n(c2=O)C(c2ccccc2OC)C2=C(N=3)c3ccccc3CC2)cc1O (stereo not given) | · | – | · | – | 23µM
COC[C@@H](O)[C@H]1OCc2ccccc2[C@@H]1C=Cc1ccccc1 | · | · | · | · | –
Cc1cc(/C=C2\Cc3ccccc3C2=O)c(C)n1-c1ccccc1 | – | ? | – | 12.6µM | ?
CC(=NN=C(C)c1ccc(O)cc1)c1ccc(O)cc1 | – | – | – | – | –
Cc1cc(=O)n(CC(=O)N2CCN(c3ccc(F)cc3)CC2)c2c1c(C)nn2C | – | ? | – | 28.2µM | ·
CCOC(=O)c1[nH]c2ccc(Cl)cc2c1NC(=O)/C=C/c1ccc2c(c1)OCO2 | – | ? | – | – | ?
O=C(CCl)N1c2ccccc2OCC1c1ccccc1 (stereo not given) | – | – | – | 18µM | –
Cc1ccc(C(=O)C[n+]2cc(-c3ccc(C)cc3)n3c2CCCCC3)cc1 | – | ? | – | 10µM | ?
SMILES | Vaccinia mCherry | Lassa entry inh | VACV Venus inh | FMDV antiviral | Marburg entry inh
OC[C@@H]1CN(Cc2ccc(F)cc2)C[C@H](n2cnc3c(N4CCCC4)ncnc32)O1 | – | · | – | – | ·
CN(C)c1ccc(C=NC2CCc3ccccc32)cc1 (stereo not given) | – | · | – | · | ·
CNc1c(NS(=O)(=O)c2ccc(C3CCCCC3)cc2)c(=O)oc2ccccc12 | – | – | – | – | –
Cc1ccc(C(=O)N2CCN(C3c4cccc5cccc(c45)C3NS(=O)(=O)c3ccccc3)CC2)cc1 (stereo not given) | · | 12.6µM | – | – | 11.2µM
COc1ccc(OC)c(-c2cc(Cl)c3c(c2)CC(CNC(=O)c2cnn4cccnc24)O3)c1 (stereo not given) | – | · | – | – | ·
COc1cc(OC)c(OC)cc1CN1CCC(n2cc(C(=O)N3CCCCC3)nn2)CC1 | – | · | – | – | ·
O=C(NCc1nnc2n1CCN(C(=O)/C=C/c1ccccc1)CC2)c1cccc(F)c1 | – | · | – | – | ·
CN(C)c1ccc(/C=C/c2c(F)cnc3ccccc23)cc1 | – | · | – | · | ·
O=C(NCc1ccncc1)c1cnn(-c2ncc3c(n2)-c2ccccc2CC3)c1C1CC1 | – | · | – | – | ·
O=C(C[n+]1c(Cl)cc(Cl)c2ccccc21)c1ccccc1 | – | · | – | · | ·
O=C(NC1CCCC1)C(c1ccccc1)N(Cc1ccc2c(c1)OCO2)C(=O)Cc1cccs1 (stereo not given) | – | ? | ? | – | ?
COc1ccc(C(C)=O)cc1CSc1nnc(Nc2ccccc2)s1 | – | ? | ? | ? | 18µM
CC(=O)c1cn(CCOc2cc(C)ccc2C)c2ccccc12 | – | – | – | ? | 1.6µM
CCCCN(C)CCCNC(=O)C1CCN(S(=O)(=O)CCC)CC1 | – | – | – | – | ·
O=C(CCc1nc(-c2ccccc2)no1)NCc1ccccc1CN1CCOCC1 | · | · | · | – | ·
Cc1sc2ncnc(N3CCC(C(=O)NNC(=O)COc4ccccc4F)CC3)c2c1C | – | – | – | 25.1µM | –
Cc1ccc(NC(=O)N(Cc2c[nH]c3ccccc23)C2CCCCCC2)cc1C | ? | 2.5µM | – | – | ?
Clc1ccccc1-c1cc(NCc2cccnc2)ncn1 | – | · | – | – | ·
O=C(CC12CC3CC(CC(C3)C1)C2)Nc1nncs1 | – | – | – | – | –
CC1CCN(S(=O)(=O)c2cccc(C(=O)Nc3ccccc3)c2)CC1 | – | – | – | – | –
Cc1cc2cc(CN(Cc3cccs3)C(=S)NCc3ccco3)c(=O)[nH]c2cc1C | – | – | – | – | 14µM
O=C(CCl)N1c2ccccc2SCC1c1ccccc1 (stereo not given) | – | ? | – | 28µM | ?
N#C/C(C(=O)NCc1ccccc1)=C1\S[C@H](CCO)C(=O)N1c1ccccc1 | · | · | · | · | –
COc1c(Br)cc([N+](=O)[O-])c(OC)c1C(=O)NC(=O)Nc1nc(C)cc(C)n1 | · | · | · | – | ·
O=C(Cn1ncc(Cl)c(Cl)c1=O)Nc1ccc2c(c1)OCO2 | · | · | · | 35µM | ·
COc1ccc(-n2c(NCCN(C)C)nc3sc4c(c3c2=O)CCCCC4)cc1 | – | – | – | – | 23.1µM
CCc1ccccc1NC(=O)C(=O)NCC(c1cccnc1)N1CCN(c2ccccc2F)CC1 (stereo not given) | – | – | – | 40µM | ·
CCOc1ccc(-c2nc3n(c(=O)c2C#N)CCCS3)cc1 | · | 7.1µM | – | – | ?

Screens: PubChem, National Center for Advancing Translational Sciences (NCATS)
